# In paper PMC7862700, “An all-to-all approach to the identification of sequence-specific readers for epigenetic DNA modifications on cytosine”:
# Assays:
# Assay in all cases: DAPPL (digital affinity profiling via proximity ligation, sequencing); 10 mM Tris-HCl pH 7.5, 50 mM NaCl, 1 mM DTT, 4% glycerol, room temperature, 30 min; GST-TFs on glutathione beads, 16-mer random dsDNA library, 0.1% formaldehyde crosslink after washing; high values mean tight binding
# FEV = target: T1, FEV (Homo sapiens, UniProt Q99581 1-238); details: protein: recombinant; tags: N-terminal GST; dsDNA, one strand shown
# T1 sequence: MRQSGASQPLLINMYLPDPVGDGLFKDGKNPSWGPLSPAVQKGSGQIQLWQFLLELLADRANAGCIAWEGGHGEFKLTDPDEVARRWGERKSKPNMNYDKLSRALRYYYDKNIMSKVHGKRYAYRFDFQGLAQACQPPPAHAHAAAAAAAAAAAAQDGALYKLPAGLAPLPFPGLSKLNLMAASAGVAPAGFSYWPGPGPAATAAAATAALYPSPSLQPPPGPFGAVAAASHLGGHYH
# Summary of the method: (§1)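 Binding signal is given per hexamer as its read frequency for a factor divided by its frequency in the tag-only sample. GST-fused human transcription factors were expressed in yeast, captured on glutathione beads, barcoded with DNA and pooled with that sample, then incubated with 200 nmole of a 16-mer random double-stranded DNA library in Tris/NaCl/DTT/glycerol buffer for 30 min at room temperature. The pools were then washed, crosslinked, proximity-ligated, amplified by PCR and sequenced on an Illumina NextSeq500.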
# ETV5 = ETV5 (Homo sapiens, UniProt P41161 1-510); details: protein: recombinant; tags: N-terminal GST; dsDNA, one strand shown
# Chain of ETV5 (P41161 whole entry): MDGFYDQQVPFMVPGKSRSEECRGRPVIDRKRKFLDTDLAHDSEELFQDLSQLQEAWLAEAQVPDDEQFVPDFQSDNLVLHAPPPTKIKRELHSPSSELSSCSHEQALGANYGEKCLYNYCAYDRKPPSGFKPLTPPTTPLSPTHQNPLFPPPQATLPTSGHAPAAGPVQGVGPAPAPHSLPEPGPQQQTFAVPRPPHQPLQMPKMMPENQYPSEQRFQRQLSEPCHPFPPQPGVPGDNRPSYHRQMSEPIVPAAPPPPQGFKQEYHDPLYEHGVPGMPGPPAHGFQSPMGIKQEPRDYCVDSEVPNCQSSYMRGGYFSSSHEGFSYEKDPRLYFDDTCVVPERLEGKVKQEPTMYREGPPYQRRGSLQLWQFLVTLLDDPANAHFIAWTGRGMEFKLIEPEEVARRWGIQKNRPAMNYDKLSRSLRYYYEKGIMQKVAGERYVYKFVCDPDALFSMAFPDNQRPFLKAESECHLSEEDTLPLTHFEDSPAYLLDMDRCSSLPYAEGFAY
# Summary of the method: as §1
# HSF1 = HSF1 (Homo sapiens, UniProt Q00613 1-529); details: protein: recombinant; tags: N-terminal GST; chain copies: 3; dsDNA, one strand shown
# Chain of HSF1 (Q00613 whole entry): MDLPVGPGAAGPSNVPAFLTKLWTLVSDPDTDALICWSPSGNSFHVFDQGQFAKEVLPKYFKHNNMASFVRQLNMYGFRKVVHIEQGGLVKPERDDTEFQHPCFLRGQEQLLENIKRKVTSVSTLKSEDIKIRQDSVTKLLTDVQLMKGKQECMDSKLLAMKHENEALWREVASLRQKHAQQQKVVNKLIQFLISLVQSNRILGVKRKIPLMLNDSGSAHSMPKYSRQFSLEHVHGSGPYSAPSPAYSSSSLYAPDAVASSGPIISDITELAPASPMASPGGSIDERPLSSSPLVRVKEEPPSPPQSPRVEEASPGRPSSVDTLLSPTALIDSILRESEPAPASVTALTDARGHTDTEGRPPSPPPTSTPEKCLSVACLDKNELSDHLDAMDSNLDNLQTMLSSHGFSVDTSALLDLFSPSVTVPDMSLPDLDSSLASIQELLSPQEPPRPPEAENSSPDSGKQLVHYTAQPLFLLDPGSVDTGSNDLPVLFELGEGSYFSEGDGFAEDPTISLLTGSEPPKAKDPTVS
# Summary of the method: as §1
# SPIC = target: T2, SPIC (Homo sapiens, UniProt Q8N5J4 1-248); details: protein: recombinant; tags: N-terminal GST; dsDNA, one strand shown
# T2 sequence: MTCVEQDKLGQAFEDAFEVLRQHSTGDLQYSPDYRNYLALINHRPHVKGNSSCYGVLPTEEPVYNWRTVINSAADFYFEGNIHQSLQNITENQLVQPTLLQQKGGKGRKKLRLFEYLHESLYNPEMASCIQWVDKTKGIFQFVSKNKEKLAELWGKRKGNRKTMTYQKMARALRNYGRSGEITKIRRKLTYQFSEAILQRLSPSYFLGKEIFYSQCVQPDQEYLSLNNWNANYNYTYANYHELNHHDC
# Summary of the method: as §1
# ELF4 = ELF4 (Homo sapiens, UniProt Q99607 1-663); details: protein: recombinant; tags: N-terminal GST; dsDNA, one strand shown
# Chain of ELF4 (Q99607 whole entry): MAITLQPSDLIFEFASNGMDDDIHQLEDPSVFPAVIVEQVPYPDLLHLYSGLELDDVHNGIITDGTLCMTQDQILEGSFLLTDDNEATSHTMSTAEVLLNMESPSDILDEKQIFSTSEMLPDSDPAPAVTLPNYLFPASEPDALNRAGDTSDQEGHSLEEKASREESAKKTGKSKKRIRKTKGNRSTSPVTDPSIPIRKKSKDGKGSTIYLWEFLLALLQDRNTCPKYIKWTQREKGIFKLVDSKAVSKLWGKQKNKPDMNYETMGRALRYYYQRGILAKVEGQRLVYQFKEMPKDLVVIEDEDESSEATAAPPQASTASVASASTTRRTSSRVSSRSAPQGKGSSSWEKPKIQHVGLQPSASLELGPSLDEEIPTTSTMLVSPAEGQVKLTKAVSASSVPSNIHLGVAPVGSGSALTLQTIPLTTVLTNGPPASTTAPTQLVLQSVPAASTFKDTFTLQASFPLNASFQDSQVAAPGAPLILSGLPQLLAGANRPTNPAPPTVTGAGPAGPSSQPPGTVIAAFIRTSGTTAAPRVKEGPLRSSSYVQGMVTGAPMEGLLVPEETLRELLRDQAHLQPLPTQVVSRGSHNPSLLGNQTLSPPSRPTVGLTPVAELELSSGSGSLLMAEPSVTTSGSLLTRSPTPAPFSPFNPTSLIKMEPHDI
# Summary of the method: as §1
# ELK4 = target: T3, ELK4 (Homo sapiens, UniProt P28324-2 1-405); details: protein: recombinant; tags: N-terminal GST; dsDNA, one strand shown
# T3 sequence: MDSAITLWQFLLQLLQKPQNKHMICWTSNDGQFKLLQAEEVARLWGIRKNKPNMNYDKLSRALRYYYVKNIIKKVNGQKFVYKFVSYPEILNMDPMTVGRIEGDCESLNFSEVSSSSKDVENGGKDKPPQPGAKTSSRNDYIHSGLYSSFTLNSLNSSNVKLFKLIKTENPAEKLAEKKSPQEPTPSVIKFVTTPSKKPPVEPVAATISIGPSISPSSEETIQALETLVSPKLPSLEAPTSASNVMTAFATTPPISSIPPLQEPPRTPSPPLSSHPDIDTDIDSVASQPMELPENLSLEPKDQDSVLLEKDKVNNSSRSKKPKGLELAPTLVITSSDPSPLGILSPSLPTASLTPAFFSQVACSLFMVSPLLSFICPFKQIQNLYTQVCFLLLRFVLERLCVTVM
# Summary of the method: as §1
# ETV2 = target: T4, ETV2 (Homo sapiens, UniProt O00321 1-342); details: protein: recombinant; tags: N-terminal GST; dsDNA, one strand shown
# T4 sequence: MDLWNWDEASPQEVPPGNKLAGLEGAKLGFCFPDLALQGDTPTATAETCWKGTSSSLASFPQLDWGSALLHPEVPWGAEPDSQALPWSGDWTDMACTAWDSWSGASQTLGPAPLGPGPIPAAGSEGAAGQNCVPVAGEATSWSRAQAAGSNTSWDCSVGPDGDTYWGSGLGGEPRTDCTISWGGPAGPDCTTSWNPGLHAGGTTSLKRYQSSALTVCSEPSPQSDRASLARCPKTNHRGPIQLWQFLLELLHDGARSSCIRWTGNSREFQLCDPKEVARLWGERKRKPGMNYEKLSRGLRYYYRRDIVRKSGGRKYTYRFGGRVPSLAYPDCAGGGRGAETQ
# Summary of the method: as §1
# ELF3 = target: T5, ELF3 (Homo sapiens, UniProt P78545 1-371); details: protein: recombinant; tags: N-terminal GST; dsDNA, one strand shown
# T5 sequence: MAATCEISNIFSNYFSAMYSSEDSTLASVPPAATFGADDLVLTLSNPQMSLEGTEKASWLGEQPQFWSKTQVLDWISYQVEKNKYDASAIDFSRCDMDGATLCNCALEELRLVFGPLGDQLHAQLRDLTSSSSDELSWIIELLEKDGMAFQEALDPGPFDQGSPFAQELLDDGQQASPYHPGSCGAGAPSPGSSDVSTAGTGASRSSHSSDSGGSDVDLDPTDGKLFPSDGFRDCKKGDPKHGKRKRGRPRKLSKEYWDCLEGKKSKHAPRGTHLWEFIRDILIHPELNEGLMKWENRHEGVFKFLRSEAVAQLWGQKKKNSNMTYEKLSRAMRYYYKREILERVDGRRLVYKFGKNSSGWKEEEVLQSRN
# Summary of the method: as §1
# CRX = CRX (Homo sapiens, UniProt O43186 1-299); details: protein: recombinant; tags: N-terminal GST; dsDNA, one strand shown
# Chain of CRX (O43186 whole entry): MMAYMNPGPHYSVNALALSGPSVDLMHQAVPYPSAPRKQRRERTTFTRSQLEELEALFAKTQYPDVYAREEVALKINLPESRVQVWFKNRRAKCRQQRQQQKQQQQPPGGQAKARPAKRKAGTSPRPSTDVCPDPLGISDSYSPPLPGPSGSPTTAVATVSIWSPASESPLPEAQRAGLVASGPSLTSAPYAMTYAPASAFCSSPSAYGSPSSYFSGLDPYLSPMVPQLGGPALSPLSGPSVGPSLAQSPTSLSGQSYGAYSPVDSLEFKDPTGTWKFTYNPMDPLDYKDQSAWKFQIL
# Summary of the method: as §1
# ETV1 = ETV1 (Homo sapiens, UniProt P50549 1-477); details: protein: recombinant; tags: N-terminal GST; dsDNA, one strand shown
# Chain of ETV1 (P50549 whole entry): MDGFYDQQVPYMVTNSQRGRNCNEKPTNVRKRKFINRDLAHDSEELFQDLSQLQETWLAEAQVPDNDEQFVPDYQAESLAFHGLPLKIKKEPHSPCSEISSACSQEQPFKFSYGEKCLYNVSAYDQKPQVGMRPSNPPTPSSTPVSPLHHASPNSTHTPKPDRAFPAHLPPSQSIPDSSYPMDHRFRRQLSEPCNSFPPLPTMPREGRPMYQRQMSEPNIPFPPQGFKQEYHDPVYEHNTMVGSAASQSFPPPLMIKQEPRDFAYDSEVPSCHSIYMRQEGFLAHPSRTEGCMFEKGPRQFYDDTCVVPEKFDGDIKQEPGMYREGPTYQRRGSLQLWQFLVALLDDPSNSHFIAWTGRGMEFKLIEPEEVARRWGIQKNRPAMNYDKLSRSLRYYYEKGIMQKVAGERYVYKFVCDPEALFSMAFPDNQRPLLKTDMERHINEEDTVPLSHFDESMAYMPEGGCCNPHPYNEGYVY
# Summary of the method: as §1
sequence,measurement,setting,value
AGATTT,binding signal,FEV,"1.16 fold enrichment (6-mer frequency, TF over GST control)"
same,binding signal,ETV5,"1.2 fold enrichment (6-mer frequency, TF over GST control)"
same,binding signal,HSF1,"1.75 fold enrichment (6-mer frequency, TF over GST control)"
same,binding signal,SPIC,"1.06 fold enrichment (6-mer frequency, TF over GST control)"
same,binding signal,ELF4,"1.16 fold enrichment (6-mer frequency, TF over GST control)"
same,binding signal,ELK4,"1.25 fold enrichment (6-mer frequency, TF over GST control)"
same,binding signal,ETV2,"1.05 fold enrichment (6-mer frequency, TF over GST control)"
same,binding signal,ELF3,"1.21 fold enrichment (6-mer frequency, TF over GST control)"
same,binding signal,CRX,"1.84 fold enrichment (6-mer frequency, TF over GST control)"
same,binding signal,ETV1,"1.15 fold enrichment (6-mer frequency, TF over GST control)"
